Source: article PMC7862700, “An all-to-all approach to the identification of sequence-specific readers for epigenetic DNA modifications on cytosine”

Tests used:
Experiment in all cases: DAPPL (digital affinity profiling via proximity ligation, sequencing); 10 mM Tris-HCl pH 7.5, 50 mM NaCl, 1 mM DTT, 4% glycerol, room temperature, 30 min; GST-TFs on glutathione beads, 16-mer random dsDNA library, 0.1% formaldehyde crosslink after washing; high values mean tight binding
FLI1 = target: T1, FLI1 (Homo sapiens, UniProt Q01543 1-452); conditions: protein: recombinant; tags: N-terminal GST; dsDNA, one strand shown
T1 sequence: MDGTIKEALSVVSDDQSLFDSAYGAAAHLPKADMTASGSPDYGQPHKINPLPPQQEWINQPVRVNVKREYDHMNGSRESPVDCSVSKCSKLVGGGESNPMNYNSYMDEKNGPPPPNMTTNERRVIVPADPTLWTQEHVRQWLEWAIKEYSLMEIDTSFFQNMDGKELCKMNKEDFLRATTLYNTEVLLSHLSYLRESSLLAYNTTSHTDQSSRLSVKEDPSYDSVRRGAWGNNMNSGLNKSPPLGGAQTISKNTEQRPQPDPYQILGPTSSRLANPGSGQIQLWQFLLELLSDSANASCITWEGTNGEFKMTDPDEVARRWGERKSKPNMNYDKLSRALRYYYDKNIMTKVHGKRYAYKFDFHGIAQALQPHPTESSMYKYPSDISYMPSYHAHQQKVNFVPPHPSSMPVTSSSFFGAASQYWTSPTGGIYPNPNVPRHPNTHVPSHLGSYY
How it was run: (§1)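 Binding signal is given per hexamer as its read frequency for a factor divided by its frequency in the tag-only sample. GST-fused human transcription factors were expressed in yeast, captured on glutathione beads, barcoded with DNA and pooled with that sample, then incubated with 200 nmole of a 16-mer random double-stranded DNA library in Tris/NaCl/DTT/glycerol buffer for 30 min at room temperature. The pools were then washed, crosslinked, proximity-ligated, amplified by PCR and sequenced on an Illumina NextSeq500.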

ELK1 = target: T2, ELK1 (Homo sapiens, UniProt P19419 1-428); conditions: protein: recombinant; tags: N-terminal GST; dsDNA, one strand shown
T2 sequence: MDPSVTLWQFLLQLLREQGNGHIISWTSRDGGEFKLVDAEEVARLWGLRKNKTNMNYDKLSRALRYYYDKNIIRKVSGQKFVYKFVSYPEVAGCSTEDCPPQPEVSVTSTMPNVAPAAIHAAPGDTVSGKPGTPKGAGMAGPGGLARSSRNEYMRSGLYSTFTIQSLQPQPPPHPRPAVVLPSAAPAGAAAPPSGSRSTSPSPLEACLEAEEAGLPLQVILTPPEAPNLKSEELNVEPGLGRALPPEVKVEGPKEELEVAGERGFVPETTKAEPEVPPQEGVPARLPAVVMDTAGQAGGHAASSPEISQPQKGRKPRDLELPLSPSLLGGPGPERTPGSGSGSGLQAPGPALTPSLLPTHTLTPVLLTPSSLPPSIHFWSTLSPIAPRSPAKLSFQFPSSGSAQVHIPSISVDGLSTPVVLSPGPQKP
How it was run: as §1

GABPA = target: T3, GABPA (Homo sapiens, UniProt Q06546 1-454); conditions: protein: recombinant; tags: N-terminal GST; dsDNA, one strand shown
T3 sequence: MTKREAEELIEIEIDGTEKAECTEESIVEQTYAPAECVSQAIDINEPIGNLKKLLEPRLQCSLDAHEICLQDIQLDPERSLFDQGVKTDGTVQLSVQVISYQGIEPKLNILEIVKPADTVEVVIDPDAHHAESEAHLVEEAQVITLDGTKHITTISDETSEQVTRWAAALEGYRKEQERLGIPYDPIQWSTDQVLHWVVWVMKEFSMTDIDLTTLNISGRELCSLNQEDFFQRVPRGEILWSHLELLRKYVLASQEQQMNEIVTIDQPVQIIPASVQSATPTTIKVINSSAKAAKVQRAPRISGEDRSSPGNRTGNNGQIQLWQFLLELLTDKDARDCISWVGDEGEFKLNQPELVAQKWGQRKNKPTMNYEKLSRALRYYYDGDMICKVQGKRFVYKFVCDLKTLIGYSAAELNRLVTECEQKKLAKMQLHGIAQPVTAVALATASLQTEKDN
How it was run: as §1

ELF1 = ELF1 (Homo sapiens, UniProt P32519 1-619); conditions: protein: recombinant; tags: N-terminal GST; dsDNA, one strand shown
Chain of ELF1 (P32519 whole entry): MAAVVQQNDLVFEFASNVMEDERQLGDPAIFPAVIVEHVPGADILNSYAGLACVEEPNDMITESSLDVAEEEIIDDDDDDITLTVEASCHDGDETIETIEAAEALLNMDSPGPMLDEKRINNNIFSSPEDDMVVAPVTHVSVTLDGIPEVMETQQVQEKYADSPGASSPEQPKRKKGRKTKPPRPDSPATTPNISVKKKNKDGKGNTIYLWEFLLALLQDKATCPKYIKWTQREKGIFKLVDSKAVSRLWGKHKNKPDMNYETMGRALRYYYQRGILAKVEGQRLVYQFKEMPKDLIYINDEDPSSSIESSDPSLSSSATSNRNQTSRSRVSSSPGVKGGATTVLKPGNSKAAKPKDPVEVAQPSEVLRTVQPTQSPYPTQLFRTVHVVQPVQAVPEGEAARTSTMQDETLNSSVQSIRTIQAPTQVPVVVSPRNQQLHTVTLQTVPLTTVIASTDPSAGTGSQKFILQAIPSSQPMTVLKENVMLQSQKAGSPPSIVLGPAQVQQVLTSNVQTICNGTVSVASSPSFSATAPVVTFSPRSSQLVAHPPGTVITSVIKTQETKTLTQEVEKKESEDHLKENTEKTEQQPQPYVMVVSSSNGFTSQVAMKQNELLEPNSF
How it was run: as §1

EHF = target: T4, EHF (Homo sapiens, UniProt Q9NZC4 1-300); conditions: protein: recombinant; tags: N-terminal GST; dsDNA, one strand shown
T4 sequence: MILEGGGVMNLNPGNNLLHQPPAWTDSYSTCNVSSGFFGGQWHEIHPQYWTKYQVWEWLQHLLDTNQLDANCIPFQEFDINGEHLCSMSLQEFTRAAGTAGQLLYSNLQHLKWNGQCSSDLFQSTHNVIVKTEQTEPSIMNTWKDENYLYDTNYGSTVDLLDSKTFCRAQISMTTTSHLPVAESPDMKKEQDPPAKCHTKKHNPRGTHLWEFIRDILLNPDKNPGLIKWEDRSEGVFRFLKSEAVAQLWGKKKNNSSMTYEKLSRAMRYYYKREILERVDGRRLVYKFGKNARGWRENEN
How it was run: as §1

SPIB = SPIB (Homo sapiens, UniProt Q01892 1-262); conditions: protein: recombinant; tags: N-terminal GST; dsDNA, one strand shown
Chain of SPIB (Q01892 whole entry): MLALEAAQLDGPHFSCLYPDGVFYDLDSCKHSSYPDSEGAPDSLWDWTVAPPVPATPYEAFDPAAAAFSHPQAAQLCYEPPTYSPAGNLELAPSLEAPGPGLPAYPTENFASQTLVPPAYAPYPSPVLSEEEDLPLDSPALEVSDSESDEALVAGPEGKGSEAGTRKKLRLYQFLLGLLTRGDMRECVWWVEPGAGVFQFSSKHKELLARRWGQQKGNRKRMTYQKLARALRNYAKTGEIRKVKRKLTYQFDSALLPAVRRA
How it was run: as §1

ELK3 = target: T5, ELK3 (Homo sapiens, UniProt P41970 1-407); conditions: protein: recombinant; tags: N-terminal GST; dsDNA, one strand shown
T5 sequence: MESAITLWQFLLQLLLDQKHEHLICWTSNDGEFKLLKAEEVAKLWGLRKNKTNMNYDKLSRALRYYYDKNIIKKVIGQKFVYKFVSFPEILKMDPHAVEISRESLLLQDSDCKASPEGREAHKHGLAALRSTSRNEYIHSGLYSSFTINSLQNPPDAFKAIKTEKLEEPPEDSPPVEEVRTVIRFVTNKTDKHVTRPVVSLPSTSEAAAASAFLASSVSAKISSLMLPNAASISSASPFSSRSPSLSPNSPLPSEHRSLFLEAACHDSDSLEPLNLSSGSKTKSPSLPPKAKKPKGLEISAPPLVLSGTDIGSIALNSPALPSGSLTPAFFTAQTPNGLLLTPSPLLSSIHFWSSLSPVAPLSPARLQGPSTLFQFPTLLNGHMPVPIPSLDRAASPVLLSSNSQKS
How it was run: as §1

FEV = target: T6, FEV (Homo sapiens, UniProt Q99581 1-238); conditions: protein: recombinant; tags: N-terminal GST; dsDNA, one strand shown
T6 sequence: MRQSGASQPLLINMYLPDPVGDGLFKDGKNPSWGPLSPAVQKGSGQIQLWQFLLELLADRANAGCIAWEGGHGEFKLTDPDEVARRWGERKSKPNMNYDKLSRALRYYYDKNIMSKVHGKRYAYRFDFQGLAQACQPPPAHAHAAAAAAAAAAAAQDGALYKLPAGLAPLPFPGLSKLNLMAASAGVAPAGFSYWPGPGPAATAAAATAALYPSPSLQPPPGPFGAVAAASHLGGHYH
How it was run: as §1

ETV5 = ETV5 (Homo sapiens, UniProt P41161 1-510); conditions: protein: recombinant; tags: N-terminal GST; dsDNA, one strand shown
Chain of ETV5 (P41161 whole entry): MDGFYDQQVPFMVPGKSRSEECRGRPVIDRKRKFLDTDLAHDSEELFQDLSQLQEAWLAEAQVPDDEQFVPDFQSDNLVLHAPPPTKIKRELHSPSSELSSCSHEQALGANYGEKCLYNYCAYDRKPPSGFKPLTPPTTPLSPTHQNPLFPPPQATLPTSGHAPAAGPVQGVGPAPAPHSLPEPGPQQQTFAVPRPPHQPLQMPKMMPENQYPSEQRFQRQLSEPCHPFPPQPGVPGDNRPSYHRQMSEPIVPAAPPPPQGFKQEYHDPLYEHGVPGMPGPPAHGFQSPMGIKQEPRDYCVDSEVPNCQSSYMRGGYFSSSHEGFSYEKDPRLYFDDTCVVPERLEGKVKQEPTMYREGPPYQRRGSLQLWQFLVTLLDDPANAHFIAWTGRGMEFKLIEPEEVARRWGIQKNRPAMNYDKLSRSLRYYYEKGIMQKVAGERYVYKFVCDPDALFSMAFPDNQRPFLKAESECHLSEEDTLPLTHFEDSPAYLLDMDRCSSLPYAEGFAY
How it was run: as §1

HSF1 = HSF1 (Homo sapiens, UniProt Q00613 1-529); conditions: protein: recombinant; tags: N-terminal GST; chain copies: 3; dsDNA, one strand shown
Chain of HSF1 (Q00613 whole entry): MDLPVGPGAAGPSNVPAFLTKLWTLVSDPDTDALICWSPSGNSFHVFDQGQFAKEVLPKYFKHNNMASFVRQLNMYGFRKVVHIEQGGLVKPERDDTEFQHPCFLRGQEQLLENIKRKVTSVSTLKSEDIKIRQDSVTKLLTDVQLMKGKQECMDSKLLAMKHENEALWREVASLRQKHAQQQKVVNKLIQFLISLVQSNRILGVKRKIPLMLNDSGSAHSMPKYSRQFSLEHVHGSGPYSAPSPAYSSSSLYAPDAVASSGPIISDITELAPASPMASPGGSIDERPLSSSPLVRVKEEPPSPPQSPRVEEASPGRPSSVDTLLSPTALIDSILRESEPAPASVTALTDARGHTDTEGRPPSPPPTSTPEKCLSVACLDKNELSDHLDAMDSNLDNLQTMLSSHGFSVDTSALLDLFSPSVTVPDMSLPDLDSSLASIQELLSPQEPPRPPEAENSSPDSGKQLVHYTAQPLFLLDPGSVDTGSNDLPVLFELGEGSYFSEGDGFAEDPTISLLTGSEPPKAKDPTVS
How it was run: as §1

SPIC = target: T7, SPIC (Homo sapiens, UniProt Q8N5J4 1-248); conditions: protein: recombinant; tags: N-terminal GST; dsDNA, one strand shown
T7 sequence: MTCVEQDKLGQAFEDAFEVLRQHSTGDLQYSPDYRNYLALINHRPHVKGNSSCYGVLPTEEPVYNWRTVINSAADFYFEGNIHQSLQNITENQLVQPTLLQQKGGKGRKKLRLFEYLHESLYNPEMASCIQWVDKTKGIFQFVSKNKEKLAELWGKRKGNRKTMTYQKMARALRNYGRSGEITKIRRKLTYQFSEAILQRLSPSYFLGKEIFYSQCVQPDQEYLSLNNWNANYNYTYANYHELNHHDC
How it was run: as §1

ELF4 = ELF4 (Homo sapiens, UniProt Q99607 1-663); conditions: protein: recombinant; tags: N-terminal GST; dsDNA, one strand shown
Chain of ELF4 (Q99607 whole entry): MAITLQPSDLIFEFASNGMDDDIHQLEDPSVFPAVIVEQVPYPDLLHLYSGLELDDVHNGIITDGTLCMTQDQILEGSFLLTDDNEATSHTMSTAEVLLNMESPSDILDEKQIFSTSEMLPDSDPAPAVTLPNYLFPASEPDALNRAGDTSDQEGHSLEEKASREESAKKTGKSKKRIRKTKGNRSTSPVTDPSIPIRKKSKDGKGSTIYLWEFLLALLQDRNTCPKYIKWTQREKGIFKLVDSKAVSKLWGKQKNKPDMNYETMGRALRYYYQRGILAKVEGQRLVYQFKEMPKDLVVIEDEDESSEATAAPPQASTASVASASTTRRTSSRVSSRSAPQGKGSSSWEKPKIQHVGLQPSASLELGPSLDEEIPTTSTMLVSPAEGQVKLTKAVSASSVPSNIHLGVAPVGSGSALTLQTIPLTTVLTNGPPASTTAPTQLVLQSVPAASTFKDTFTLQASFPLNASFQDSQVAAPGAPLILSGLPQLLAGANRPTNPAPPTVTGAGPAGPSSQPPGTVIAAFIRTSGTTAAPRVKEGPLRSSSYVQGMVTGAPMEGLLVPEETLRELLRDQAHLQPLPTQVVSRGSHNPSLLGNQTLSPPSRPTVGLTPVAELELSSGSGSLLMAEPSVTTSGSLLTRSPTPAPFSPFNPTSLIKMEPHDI
How it was run: as §1

ETV1 = ETV1 (Homo sapiens, UniProt P50549 1-477); conditions: protein: recombinant; tags: N-terminal GST; dsDNA, one strand shown
Chain of ETV1 (P50549 whole entry): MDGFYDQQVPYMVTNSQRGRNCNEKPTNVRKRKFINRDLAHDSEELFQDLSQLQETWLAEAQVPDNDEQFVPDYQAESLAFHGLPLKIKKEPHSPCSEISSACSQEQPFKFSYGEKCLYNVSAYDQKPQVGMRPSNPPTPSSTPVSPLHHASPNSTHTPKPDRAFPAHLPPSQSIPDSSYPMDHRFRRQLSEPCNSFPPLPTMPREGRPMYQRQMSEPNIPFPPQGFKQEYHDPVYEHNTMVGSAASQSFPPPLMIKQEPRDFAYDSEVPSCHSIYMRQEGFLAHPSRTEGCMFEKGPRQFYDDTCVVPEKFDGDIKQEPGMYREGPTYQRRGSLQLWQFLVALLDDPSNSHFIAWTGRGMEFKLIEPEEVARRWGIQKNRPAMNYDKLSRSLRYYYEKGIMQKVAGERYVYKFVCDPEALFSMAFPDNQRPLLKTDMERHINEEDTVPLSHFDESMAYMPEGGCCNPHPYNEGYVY
How it was run: as §1

ERG = target: T8, ERG (Homo sapiens, UniProt P11308 1-479); conditions: protein: recombinant; tags: N-terminal GST; dsDNA, one strand shown
T8 sequence: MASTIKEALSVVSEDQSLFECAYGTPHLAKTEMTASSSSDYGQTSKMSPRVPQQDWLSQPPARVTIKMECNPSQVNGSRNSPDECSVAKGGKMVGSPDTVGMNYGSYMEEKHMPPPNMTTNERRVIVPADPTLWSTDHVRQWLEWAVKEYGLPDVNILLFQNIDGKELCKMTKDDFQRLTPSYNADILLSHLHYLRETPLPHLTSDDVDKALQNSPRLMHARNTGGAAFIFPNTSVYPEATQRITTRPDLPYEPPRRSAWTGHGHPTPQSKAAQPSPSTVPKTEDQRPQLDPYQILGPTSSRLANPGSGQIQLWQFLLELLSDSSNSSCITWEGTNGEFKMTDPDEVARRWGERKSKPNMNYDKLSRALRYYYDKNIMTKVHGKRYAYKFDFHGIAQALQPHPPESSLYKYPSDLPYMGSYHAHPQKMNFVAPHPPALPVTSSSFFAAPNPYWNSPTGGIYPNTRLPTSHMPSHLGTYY
How it was run: as §1

SPI1 = SPI1 (Homo sapiens, UniProt P17947 1-270); conditions: protein: recombinant; tags: N-terminal GST; dsDNA, one strand shown
How it was run: as §1

ETV2 = target: T9, ETV2 (Homo sapiens, UniProt O00321 1-342); conditions: protein: recombinant; tags: N-terminal GST; dsDNA, one strand shown
T9 sequence: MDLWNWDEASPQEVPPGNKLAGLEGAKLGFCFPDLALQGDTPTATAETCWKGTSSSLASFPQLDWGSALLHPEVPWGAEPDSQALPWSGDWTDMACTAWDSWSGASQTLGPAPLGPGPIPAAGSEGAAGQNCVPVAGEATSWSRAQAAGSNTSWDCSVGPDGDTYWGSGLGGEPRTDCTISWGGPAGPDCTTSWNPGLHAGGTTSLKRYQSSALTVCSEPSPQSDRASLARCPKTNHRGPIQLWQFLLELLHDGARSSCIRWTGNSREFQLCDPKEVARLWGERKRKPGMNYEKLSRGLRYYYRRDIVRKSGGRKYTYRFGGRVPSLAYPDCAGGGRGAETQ
How it was run: as §1

CRX = CRX (Homo sapiens, UniProt O43186 1-299); conditions: protein: recombinant; tags: N-terminal GST; dsDNA, one strand shown
Chain of CRX (O43186 whole entry): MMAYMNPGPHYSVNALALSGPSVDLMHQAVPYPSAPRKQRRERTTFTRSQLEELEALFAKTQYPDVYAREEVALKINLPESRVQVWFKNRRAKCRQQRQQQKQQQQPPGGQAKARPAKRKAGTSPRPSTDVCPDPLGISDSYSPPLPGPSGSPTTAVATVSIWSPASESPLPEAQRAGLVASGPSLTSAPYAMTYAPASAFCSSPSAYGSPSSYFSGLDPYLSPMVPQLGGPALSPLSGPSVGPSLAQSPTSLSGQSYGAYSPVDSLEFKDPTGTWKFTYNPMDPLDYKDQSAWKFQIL
How it was run: as §1

Row | Sequence | binding signal (FLI1) | binding signal (ELK1) | binding signal (GABPA) | binding signal (ELF1) | binding signal (EHF) | binding signal (SPIB) | binding signal (ELK3) | binding signal (FEV) | binding signal (ETV5) | binding signal (HSF1) | binding signal (SPIC) | binding signal (ELF4) | binding signal (ETV1) | binding signal (ERG) | binding signal (SPI1) | binding signal (ETV2) | binding signal (CRX)
1 | CTCGTG | 1.19 fold enrichment (6-mer frequency, TF over GST control) | 1.09 fold enrichment (6-mer frequency, TF over GST control) | 1.28 fold enrichment (6-mer frequency, TF over GST control) | 1.16 fold enrichment (6-mer frequency, TF over GST control) | 1.07 fold enrichment (6-mer frequency, TF over GST control) | 1.05 fold enrichment (6-mer frequency, TF over GST control) | 1.11 fold enrichment (6-mer frequency, TF over GST control) | 1.05 fold enrichment (6-mer frequency, TF over GST control) | 1.03 fold enrichment (6-mer frequency, TF over GST control) | 1.18 fold enrichment (6-mer frequency, TF over GST control) | 1.03 fold enrichment (6-mer frequency, TF over GST control) | 1.21 fold enrichment (6-mer frequency, TF over GST control) | 1.18 fold enrichment (6-mer frequency, TF over GST control) |  |  |  | 
2 | AGATGA | 1.06 fold enrichment (6-mer frequency, TF over GST control) | 1.13 fold enrichment (6-mer frequency, TF over GST control) |  | 1.14 fold enrichment (6-mer frequency, TF over GST control) | 1.06 fold enrichment (6-mer frequency, TF over GST control) | 1.03 fold enrichment (6-mer frequency, TF over GST control) | 1.14 fold enrichment (6-mer frequency, TF over GST control) | 1.01 fold enrichment (6-mer frequency, TF over GST control) | 1.11 fold enrichment (6-mer frequency, TF over GST control) | 1.24 fold enrichment (6-mer frequency, TF over GST control) | 1.14 fold enrichment (6-mer frequency, TF over GST control) | 1.12 fold enrichment (6-mer frequency, TF over GST control) | 1.1 fold enrichment (6-mer frequency, TF over GST control) | 1.11 fold enrichment (6-mer frequency, TF over GST control) | 1.07 fold enrichment (6-mer frequency, TF over GST control) | 1.17 fold enrichment (6-mer frequency, TF over GST control) | 1.21 fold enrichment (6-mer frequency, TF over GST control)
